This is a sample that favours compounds with a hit; in the whole collection about 27% have one here.
sEH inh: soluble epoxide hydrolase inhibitors, primary screen, biochemical, human sEH. actives 0.34% (n = 91,000). Bifunctional epoxide hydrolase 2 (Homo sapiens), P34913. inhibition, % at 2 µM. recombinant human sEH enzymatic activity assay. AID 707, 2007; in the data active means inhibition above about 80%
sEH activator: soluble epoxide hydrolase activators, primary screen, biochemical, human sEH. activation, % at 2 µM. actives 0.04% (n = 91,000). purified human sEH enzymatic activity, activator screen. AID 717, 2007. Bifunctional epoxide hydrolase 2 (Homo sapiens), P34913; in the data active means activation above about 37%
CYP2C19 act: human CYP2C19 activators, primary screen, biochemical, luminescence. activation factor at 5 µM. AID 1025, 2008. recombinant CYP2C19, luciferin-H EGE luminescence; hits give high values; 0 = fully inhibited enzyme, 1 = untreated enzyme. 96,000 tested, under 10 active;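 active means activation factor of at least 2 at 5 µM in the primary screen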;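 further: 0 = wells with 2.5 mM tranylcypromine and 1 = vehicle-only wells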
Target sequence (P33261 whole entry, looked up): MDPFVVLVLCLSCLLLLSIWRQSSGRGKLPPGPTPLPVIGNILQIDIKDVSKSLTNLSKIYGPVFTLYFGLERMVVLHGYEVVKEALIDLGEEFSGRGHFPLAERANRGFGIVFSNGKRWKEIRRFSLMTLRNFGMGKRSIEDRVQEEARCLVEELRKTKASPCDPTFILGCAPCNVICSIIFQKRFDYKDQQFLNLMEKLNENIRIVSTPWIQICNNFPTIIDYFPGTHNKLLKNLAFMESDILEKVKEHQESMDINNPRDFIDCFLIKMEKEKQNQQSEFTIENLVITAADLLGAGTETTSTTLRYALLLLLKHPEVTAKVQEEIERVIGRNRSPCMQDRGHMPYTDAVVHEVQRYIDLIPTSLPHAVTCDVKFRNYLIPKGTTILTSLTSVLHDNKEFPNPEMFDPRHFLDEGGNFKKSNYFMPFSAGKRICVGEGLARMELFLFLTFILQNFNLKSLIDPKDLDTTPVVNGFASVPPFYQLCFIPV
CYP2C19 inh: blockers of cytochrome P450 2C19 activity – biochemical, luminescence, ADME assay, primary screen. P33261. CYP2C19 Supersomes, luciferin-H EGE luminescence, 30 min. inhibition, % at 5 µM. actives 21% (n = 96,000);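 active means CYP2C19 inhibition above a set limit at 5 µM in the primary screen, cut at about 50% in these data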;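 further: plate controls were negative control wells for no effect and 2.5 mM tranylcypromine positive control for full effect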
CYP2C9 activ: human CYP2C9 activators, primary screen, biochemical, luminescence; actives 1.4% (n = 96,000); recombinant CYP2C9, luciferin-H conversion; hits give high values; factor 1 = untreated enzyme, 0 = blocked; activation factor at 5 µM;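 active means activation factor of 2 or more for CYP2C9 at a 5 µM dose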;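 further: 0 = sulfaphenazole-blocked wells and 1 = vehicle-only wells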
CYP2C9 inh: blockers of cytochrome P450 2C9 activity – biochemical, luminescence, ADME assay, primary screen | actives 20% (n = 96,000) | AID 777, 2007 | CYP2C9 Supersomes, luciferin-H conversion | inhibition, % at 5 µM | P11712;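 active means blocking of liver enzyme CYP2C9 beyond about 50% at 5 µM, limit read from the data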
Numbers without * were called inactive.

How did Cc1ccnc(-n2c(CCN3C(=O)c4ccccc4C3=O)nc3ccccc3c2=O)c1 do in these assays?
sEH inh: 5.2; sEH activator: -2.3; CYP2C19 act: 0.4; CYP2C19 inh: 59.9*; CYP2C9 activ: 0.3; CYP2C9 inh: 69.0*

What do the screens show for `Cc1ccc(Cl)cc1N1CCN(C(=O)C2CCN(S(=O)(=O)c3cccnc3)CC2)CC1`?
sEH inh: -21.8; sEH activator: 23.5; CYP2C19 act: 0.4; CYP2C19 inh: 61.2*; CYP2C9 activ: 0.5; CYP2C9 inh: 54.8*

What do the screens show for `COc1ccc(-n2c(COc3ccc4ccccc4c3)nnc2SCC(=O)NCc2ccco2)cc1`?
sEH inh: 6.7; sEH activator: -6.5; CYP2C19 act: 0.5; CYP2C19 inh: 46.5; CYP2C9 activ: 0.5; CYP2C9 inh: 51.5*

How did CCCCN(C)/C=N/c1c(C#N)cnn1-c1ccc(C)cc1 do in these assays?
sEH inh: -18.4; sEH activator: 19.8; CYP2C19 act: 0.6; CYP2C19 inh: 39.5; CYP2C9 activ: 0.4; CYP2C9 inh: 59.8*

What do the screens show for `CC(NC(=O)Cn1nc(C(=O)O)c2ccccc2c1=O)c1ccccc1` (centres undefined)?
sEH inh: 10.0; sEH activator: -6.6

How did CC(C)(C)NC(=O)CN(C(=O)Cn1nnc(-c2ccc(Cl)cc2)n1)C1CCN(Cc2ccccc2)CC1 do in these assays?
sEH inh: -7.5; sEH activator: 11.0

How did CSc1oc(-c2ccco2)nc1S(=O)(=O)c1ccccc1 do in these assays?
sEH inh: 3.8; sEH activator: -4.5; CYP2C19 act: 0.7; CYP2C19 inh: 26.7; CYP2C9 activ: 2.9*; CYP2C9 inh: -192.7

Results for N#CC1(c2ccccc2)CCCN1C(=O)c1ccco1 (centres undefined) ?
sEH inh: 0.6; sEH activator: -0.1; CYP2C19 act: 0.9; CYP2C19 inh: 9.6; CYP2C9 activ: 0.9; CYP2C9 inh: 7.7

Results for COc1cccc(N(C(=O)Cn2nnc(-c3cccs3)n2)C(C(=O)NC(C)C)c2ccc(C)o2)c1 (centres undefined) ?
sEH inh: -12.3; sEH activator: 14.2; CYP2C19 act: 0.9; CYP2C19 inh: 7.1; CYP2C9 activ: 0.9; CYP2C9 inh: 7.7

How did CCSc1nc(N2CCOCC2)c2c(c1C#N)CCCC2 do in these assays?
sEH inh: 1.0; sEH activator: 1.9; CYP2C19 act: 0.3; CYP2C19 inh: 69.8*; CYP2C9 activ: 0.1; CYP2C9 inh: 90.8*

Results for COc1n[nH]c2nncnc12 ?
sEH inh: -1.6; sEH activator: 1.7; CYP2C19 act: 1.2; CYP2C19 inh: -21.4; CYP2C9 activ: 1.2; CYP2C9 inh: -23.7

What do the screens show for `CCN(CC)c1ccc(NC(=O)COc2ccc(C)cc2)cc1`?
CYP2C19 act: 0.3; CYP2C19 inh: 65.7*; CYP2C9 activ: 1.5; CYP2C9 inh: -54.0

How did O=C(O)c1ccc(NS(=O)(=O)c2ccc3nnn(O)c3c2)cc1 do in these assays?
sEH inh: -22.0; sEH activator: 19.6; CYP2C19 act: 1.3; CYP2C19 inh: -27.1; CYP2C9 activ: 1.4; CYP2C9 inh: -36.9

Results for CC(=O)Nc1c(O)[nH]c2ccccc12 ?
sEH inh: -1.5; sEH activator: 4.8; CYP2C19 act: 1.1; CYP2C19 inh: -11.5; CYP2C9 activ: 1.3; CYP2C9 inh: -26.9

Results for Cc1cccc2cc(CN(CCN3CCOCC3)C(=O)NCc3ccccc3)c(=O)[nH]c12 ?
sEH inh: 0.8; sEH activator: -3.7; CYP2C19 act: 0.7; CYP2C19 inh: 28.0; CYP2C9 activ: 0.8; CYP2C9 inh: 17.1

Results for Cn1c(NCCN2CCCCC2)cc(=O)n(C)c1=O ?
CYP2C19 act: 1.1; CYP2C19 inh: -13.6; CYP2C9 activ: 1.1; CYP2C9 inh: -5.5
